tested on: PPARg DBDmut:RXRa IVT, anti-PPARg (DBD mutation: PPARg1 K132A/R137A, NR concentration 270 nM, RXRa partner concentration 90 nM); experiment: PBM binding z-score (relative to random genomic background probes); higher = stronger binding; sequences stand for … in GC…GCGATTGACAGCGTAGAATGAAGG
How it was run: (§1)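 Ligand-free nuclear receptor dimers were applied to custom Agilent 4×180K protein-binding microarrays whose double-stranded probes carried direct-repeat seeds, single-nucleotide variants, half-site ablations and random human genomic background sequences in 34-nt variable regions. Incubation lasted 1 h. Binding z-scores were computed against the random background probes from regression-normalized fluorescence.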

Sequence | PBM binding z-score
ATCTCTAGGTGAAGTTCAGTGAAAGATCGATAGA | 1.05
CCGACTGGGGCAGAAAGTTTACCATACCATCCGG | -1.52
ACAGACAGGTGATGAAGGTAACTAAGGCTATCAT | 0.827
GCATGTAGATCAAGGTTAAGAAAGACTAAGCTAA | -0.718
TCTTGTAGATCAACAGGAGGTCAAGAAAGATCGA | 0.588
CTTGCTAGGTCAATGGTCAGCTAAAGCAGCTCGC | -0.161
TCGAGTAGGTTCGTCGGGGCATTCAGCCAACATA | -1.34
ATCTCTGGGTAACAAGTTCAGTGAAAGAGAGGAC | 0.76
TAGCCCAGGTCAGATCGGGCCAGTATACGCTATA | -0.255
TGTCAAAGTTCAATGGTAACGTAAGTATCCACAC | 0.89
CGAACGAGGGCATGAGTTGATAGCAAATGCCGAT | -0.334
CGTCCAAGGTCATAGGAGGTCAGGGAAGACAGAT | 1.73
GCTGCTTGGTCAACTGATGGTCAGCTAAAGCTCG | -0.74
ATCTCTAGGAAACCAAGTTCAGTGAATGCCGAAC | 0.852
CCTGCTAGGTCATGGTCATCTAATCTACAGTATG | 0.258
TAGCCTATGTCATTGGGCCAGTATAGTACGCATC | 0.11
CGAACTAGGTCAGAACAGGACACTGAAGGATGAT | 1.14
GCTCGGAGGACAAGGTCAGATCTTTGTCCGTAGA | -0.782
AGAATGAGGTTATTACGATCAGGGAATTGCGGTC | 1.02
TCATATACGTAAAAGGTGAAAGTCGGTGTGGTAA | 2.06

Sequence | PBM binding z-score
CCTAGTGGGCCACGAAAGGTCATTGATTCAGTGA | 0.164
TCTTGTAGTTCAATAGAGGTTAAGAAAGTGCGCT | 0.563
ACAGACAGGTGATAAAGGTAACTCAGGCTATCAT | -0.885
CCTACTGGGTCATCAGGTCATTGATATCAACGTT | 1.4
TCATCTAGGTAAAAGGTGAAAGTCGGTGTGGTAA | 2.1
CAGCCTAGGTCAGGCCCAGTATAGGAGGAACGTT | -0.686
AATACAGGGTCATCGTAAGCCAGAGTACGCACAG | 1.58
CCTACTGGGCCACGAACGGTCATTGATTCAGTGA | -0.4
GCGACTTGGGCAAAGCAGGTTACCATAAGGTTGG | -0.728
TCTAGTAGGTTAGTCGGGGCATTCAGCCAACATA | 0.243
AGAACGAGGGCACGCTCAGTTGATAGCAGAGTAG | 0.654
CGTACTAGGTCATTGACAGGACAGTGAATAGTAA | 3.72
ATCGAAAGGTCGAGGTGAGCATAGAGAAAGGGAA | 0.675
TCATATAGGTAAAGGTGCAAGTCGAACGATATGA | 0.688
TCTAGTTGGTCACGGAGGTCACTCACGACGGGTA | 0.646
GCGACTGGGGCATAAGCAGGTTACCATAACTTAA | -0.0704
AATACAGGCTCATCGTAGGCCAGAGTACGCACAG | 0.24
CGTACAAGGTCAGCAGGTCAGTGAAAGCGACGTG | 1.35
ACAGACAGGTGAGTGAAGGGAACTCAGCTGGACG | -0.265
CCTACTGGGCCAAAAAGGTCCTTGATGCCGATAA | -0.992

tested on: PPARg DBDmut IVT, anti-PPARg (DBD mutation: PPARg1 K132A/R137A, NR concentration 270 nM); experiment: as above
How it was run: as §1

Sequence | PBM binding z-score
ATCTCTAGGTGAAGTTCAGTGAAAGATCGATAGA | 1.05
CCGACTGGGGCAGAAAGTTTACCATACCATCCGG | -1.73
ACAGACAGGTGATGAAGGTAACTAAGGCTATCAT | -0.211
GCATGTAGATCAAGGTTAAGAAAGACTAAGCTAA | -0.329
TCTTGTAGATCAACAGGAGGTCAAGAAAGATCGA | 0.144
CTTGCTAGGTCAATGGTCAGCTAAAGCAGCTCGC | 0.902
TCGAGTAGGTTCGTCGGGGCATTCAGCCAACATA | -1.13
ATCTCTGGGTAACAAGTTCAGTGAAAGAGAGGAC | 0.979
TAGCCCAGGTCAGATCGGGCCAGTATACGCTATA | -0.724
TGTCAAAGTTCAATGGTAACGTAAGTATCCACAC | 1.61
CGAACGAGGGCATGAGTTGATAGCAAATGCCGAT | -0.825
CGTCCAAGGTCATAGGAGGTCAGGGAAGACAGAT | 1.82
GCTGCTTGGTCAACTGATGGTCAGCTAAAGCTCG | -1.06
ATCTCTAGGAAACCAAGTTCAGTGAATGCCGAAC | 0.501
CCTGCTAGGTCATGGTCATCTAATCTACAGTATG | 0.159
TAGCCTATGTCATTGGGCCAGTATAGTACGCATC | 0.249
CGAACTAGGTCAGAACAGGACACTGAAGGATGAT | 1.38
GCTCGGAGGACAAGGTCAGATCTTTGTCCGTAGA | -0.686
AGAATGAGGTTATTACGATCAGGGAATTGCGGTC | 0.66
TCATATACGTAAAAGGTGAAAGTCGGTGTGGTAA | 2.25

Sequence | PBM binding z-score
CCTAGTGGGCCACGAAAGGTCATTGATTCAGTGA | -0.293
TCTTGTAGTTCAATAGAGGTTAAGAAAGTGCGCT | 1.1
ACAGACAGGTGATAAAGGTAACTCAGGCTATCAT | -0.537
CCTACTGGGTCATCAGGTCATTGATATCAACGTT | 0.93
TCATCTAGGTAAAAGGTGAAAGTCGGTGTGGTAA | 1.06
CAGCCTAGGTCAGGCCCAGTATAGGAGGAACGTT | -1.02
AATACAGGGTCATCGTAAGCCAGAGTACGCACAG | 1.04
CCTACTGGGCCACGAACGGTCATTGATTCAGTGA | -0.69
GCGACTTGGGCAAAGCAGGTTACCATAAGGTTGG | -1.56
TCTAGTAGGTTAGTCGGGGCATTCAGCCAACATA | 0.851
AGAACGAGGGCACGCTCAGTTGATAGCAGAGTAG | 0.271
CGTACTAGGTCATTGACAGGACAGTGAATAGTAA | 3.85
ATCGAAAGGTCGAGGTGAGCATAGAGAAAGGGAA | 0.756
TCATATAGGTAAAGGTGCAAGTCGAACGATATGA | 1.15
TCTAGTTGGTCACGGAGGTCACTCACGACGGGTA | 0.986
GCGACTGGGGCATAAGCAGGTTACCATAACTTAA | -1.04
AATACAGGCTCATCGTAGGCCAGAGTACGCACAG | -0.0374
CGTACAAGGTCAGCAGGTCAGTGAAAGCGACGTG | 0.315
ACAGACAGGTGAGTGAAGGGAACTCAGCTGGACG | -0.714
CCTACTGGGCCAAAAAGGTCCTTGATGCCGATAA | -1.33

From the supplement of paper PMC6555819
